Inconclusive results are not listed. Where a call stands in place of a potency, no number is given. The source made the active and inactive calls. Unless noted, calls come from the whole dose curve; as a rule, active = well fitted curve in the direction sought with a large enough effect in the repeat runs; inconclusive = weak or mixed curves; inactive = no such curve, though single readings can be large; an effect the other way counts as inactive or inconclusive.
Key:
[1] = qHTS assay to test for compound auto fluorescence at 535 nm (green) in HEK293 cells (AID 720680)
[2] = qHTS assay to test for compound auto fluorescence at 460 nm (blue) in HEK293 cell free culture (AID 720681); note: potency is the fitted concentration of half-maximal effect
How it was run: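 Test compounds were pinned into cell-free culture medium (DMEM with 10% FBS) and fluorescence was read directly at Ex/Em 405/460 nm. Signals were expressed as fluorescence equivalents of triamterene, with DMSO vehicle as control.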

[3] = qHTS assay to test for compound auto fluorescence at 535 nm (green) in HEK293 cell free culture (AID 720682)
How it was run: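 Read-out: 485/535 nm fluorescence intensity, calibrated against fluorescein. Medium only (DMEM + 10% FBS, no cells); test compound or DMSO vehicle added by pintool before plate reading.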

[4] = qHTS assay to test for compound auto fluorescence at 590 nm (red) in HEK293 cell free culture (AID 720683); note: potency is the fitted concentration of half-maximal effect
How it was run: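 Tox21 10K library compounds were pinned into cell-free DMEM with 10% FBS and fluorescence was read at excitation 540 nm. Activity is expressed as Rose Bengal sodium equivalency.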

[5] = qHTS assay to test for compound auto fluorescence at 590 nm (red) in HepG2 cell free culture (AID 720684); note: potency is the fitted concentration of half-maximal effect
How it was run: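 Ex 540 / Em 590 nm read of compound in cell-free MEM (10% FBS). Rose Bengal sodium reference.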

[6] = qHTS assay to test for compound auto fluorescence at 535 nm (green) in HepG2 cell free culture (AID 720686)
[7] = qHTS assay to test for compound auto fluorescence at 460 nm (blue) in HepG2 cells (AID 720687)
How it was run: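 Cells (2,000/well in MEM with 10% FBS) attached overnight at 37 C, then were exposed to compound or DMSO for 1 hr at 37 C, 5% CO2. Fluorescence read at Ex/Em 405/460 nm, expressed as triamterene-equivalent signal.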

[8] = qHTS assay to identify small molecule antagonists of the glucocorticoid receptor (GR) signaling pathway - cell viability counter screen (AID 720693); note: nearly all actives have a fitted effect of over 55% in size; note: potency is the fitted concentration of half-maximal effect
[9] = qHTS assay for identifying genotoxic compounds that show differential cytotoxicity against isogenic chicken DT40 cell lines with known DNA damage response pathways - Rev3 mutant cell line (AID 743014); note: nearly all actives have a fitted effect of over 55% in size; note: potency is the fitted concentration of half-maximal effect
[10] = qHTS assay to identify small molecule antagonists of the androgen receptor (AR) signaling pathway - cell viability counter screen (AID 743033; note: nearly all actives have a fitted effect of over 45% in size)
[11] = target: Androgen receptor (Homo sapiens) (UniProt P10275); assay: qHTS assay to identify small molecule antagonists of the androgen receptor (AR) signaling pathway (AID 743035; active = well fitted inhibition curve with a large enough effect in the signal ratio in the repeat runs, not every such curve was filed as active; the % refers to the signal ratio)
How it was run: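 AR-bla HEK293 reporter cells; 4 h settle at 37C/5% CO2; compound + R1881 agonist, 16 h at 37C; LiveBLAzer B/G FRET substrate 2 h RT; fluorescence intensity read. qHTS format.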

[12] = target: Androgen receptor (Homo sapiens) (UniProt P10275); assay: qHTS assay to identify small molecule agonists of the androgen receptor (AR) signaling pathway (AID 743036; active = well fitted activation curve with a large enough effect in the signal ratio in the repeat runs, with a control signal flat, not every such curve was filed as active; the % refers to the signal ratio)
How it was run: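 HEK293 cells stably carrying a UAS-driven beta-lactamase reporter (GeneBLAzer AR-UAS-bla-GripTite) were plated at 2,000 cells/well, rested 4 h at 37C, then exposed to compounds in DMSO for 16 h. LiveBLAzer B/G FRET substrate was added for 2 h at room temperature; fluorescence read.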

[13] = target: Androgen receptor (Homo sapiens) (UniProt P10275); assay: qHTS assay to identify small molecule agonists of the androgen receptor (AR) signaling pathway using the MDA cell line (AID 743040; note: nearly all actives have a fitted effect of over 20% in size; note: potency is the fitted concentration of half-maximal effect)
How it was run: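 Cell-based luciferase reporter: MDA-kb2, MMTV promoter (AR + GR response elements). 16 h compound exposure at 37C; ONE-Glo, 30 min RT, luminescence.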

[14] = qHTS assay to identify small molecule antagonists of the androgen receptor (AR) signaling pathway using the MDA cell line - cell viability counter screen (AID 743041; note: nearly all actives have a fitted effect of over 45% in size; note: potency is the fitted concentration of half-maximal effect)
How it was run: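 In this qHTS counter assay, fluorescence intensity after CellTiter-Fluor addition indicated viability of MDA-kb2 AR-luc cells given compounds and R1881 for 16 h at 37C.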

[15] = target: Androgen receptor (Homo sapiens) (UniProt P10275); assay: qHTS assay to identify small molecule antagonists of the androgen receptor (AR) signaling pathway using the MDA cell line (AID 743042; note: nearly all actives have a fitted effect of over 55% in size)
How it was run: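 MDA-kb2 cells (human breast carcinoma, stably carrying an MMTV-luciferase reporter responsive to AR and GR) were plated at 3,000 cells/well and preincubated 5 hr at 37C, then given compound plus R1881 agonist for 16 h. ONE-Glo luminescence was read.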

[16] = target: Glucocorticoid receptor (Homo sapiens) (UniProt P04150); assay: qHTS assay to identify small molecule agonists of the glucocorticoid receptor (GR) signaling pathway (AID 720691; active = well fitted activation curve with a large enough effect in the signal ratio in the repeat runs, not every such curve was filed as active; the % refers to the signal ratio); settings: GR-bla HeLa, beta-lactamase reporter ratio, 18 h; activation: at 62.4 µM (top of the series)
How it was run: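 HeLa GR-bla reporter line; cells pre-incubated 4 h, compound in DMSO 18 h at 37 C; LiveBLAzer B/G FRET substrate 2 h RT; fluorescence intensity read-out.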

[17] = target: Glucocorticoid receptor (Homo sapiens) (UniProt P04150); assay: qHTS assay to identify small molecule antagonists of the glucocorticoid receptor (GR) signaling pathway (AID 720692; active = well fitted inhibition curve with a large enough effect in the signal ratio in the repeat runs, not every such curve was filed as active; the % refers to the signal ratio; note: potency is the fitted concentration of half-maximal effect)
How it was run: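 Read-out: beta-lactamase FRET substrate fluorescence, 2 h at room temperature, in HeLa cells stably carrying a GRE-driven bla reporter. Compounds were co-incubated with 5 nM dexamethasone agonist (final) for 18 h at 37 C.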

[18] = qHTS assay for identifying genotoxic compounds that show differential cytotoxicity against isogenic chicken DT40 cell lines with known DNA damage response pathways - wild type cell line (AID 743012); note: nearly all actives have a fitted effect of over 60% in size; note: potency is the fitted concentration of half-maximal effect
How it was run: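 CellTiter-Glo luminescence readout of viability in wild type DT40 cells after 40 h compound exposure at 37 C/5% CO2; 300 cells/well; reagent incubated 30 min at room temperature before reading.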

[19] = qHTS assay for identifying genotoxic compounds that show differential cytotoxicity against isogenic chicken DT40 cell lines with known DNA damage response pathways - Rad54/Ku70 mutant cell line (AID 743015); note: nearly all actives have a fitted effect of over 60% in size; note: potency is the fitted concentration of half-maximal effect
[20] = qHTS assay to test for compound auto fluorescence at 460 nm (blue) in HepG2 cell free culture (AID 720685)
How it was run: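 Cell-free plates of MEM plus 10% FBS received 23 nL compound or DMSO vehicle; blue-channel (405/460 nm) intensity scored against triamterene as reference fluorophore.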
Tags give direction and shape of the fitted curve or compound fluorescence and quenching.

Androgen receptor (Homo sapiens), sequence (P10275 whole entry, looked up): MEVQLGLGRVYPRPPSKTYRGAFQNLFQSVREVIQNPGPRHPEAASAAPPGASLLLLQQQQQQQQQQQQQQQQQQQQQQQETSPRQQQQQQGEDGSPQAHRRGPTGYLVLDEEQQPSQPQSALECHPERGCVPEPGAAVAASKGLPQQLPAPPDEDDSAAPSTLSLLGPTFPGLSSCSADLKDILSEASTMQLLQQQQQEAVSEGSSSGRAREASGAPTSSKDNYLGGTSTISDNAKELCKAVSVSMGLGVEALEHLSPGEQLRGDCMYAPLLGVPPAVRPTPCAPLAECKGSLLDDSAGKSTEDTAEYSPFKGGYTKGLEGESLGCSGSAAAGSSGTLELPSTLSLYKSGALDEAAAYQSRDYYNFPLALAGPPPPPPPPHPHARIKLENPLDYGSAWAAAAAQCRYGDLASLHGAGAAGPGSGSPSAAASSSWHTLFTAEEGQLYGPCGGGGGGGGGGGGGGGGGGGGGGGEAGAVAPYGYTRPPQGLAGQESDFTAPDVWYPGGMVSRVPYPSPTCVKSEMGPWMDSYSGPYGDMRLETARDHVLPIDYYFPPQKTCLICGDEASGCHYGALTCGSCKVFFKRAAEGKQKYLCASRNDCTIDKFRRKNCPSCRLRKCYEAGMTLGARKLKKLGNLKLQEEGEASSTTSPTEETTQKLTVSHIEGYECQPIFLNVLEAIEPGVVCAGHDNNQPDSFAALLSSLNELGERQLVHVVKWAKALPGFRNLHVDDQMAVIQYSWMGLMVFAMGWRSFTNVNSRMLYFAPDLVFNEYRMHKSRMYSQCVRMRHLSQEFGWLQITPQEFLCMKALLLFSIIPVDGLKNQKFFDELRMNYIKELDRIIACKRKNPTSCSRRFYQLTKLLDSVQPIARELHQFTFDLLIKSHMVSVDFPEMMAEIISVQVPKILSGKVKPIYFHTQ
Glucocorticoid receptor (Homo sapiens), sequence (P04150 whole entry, looked up): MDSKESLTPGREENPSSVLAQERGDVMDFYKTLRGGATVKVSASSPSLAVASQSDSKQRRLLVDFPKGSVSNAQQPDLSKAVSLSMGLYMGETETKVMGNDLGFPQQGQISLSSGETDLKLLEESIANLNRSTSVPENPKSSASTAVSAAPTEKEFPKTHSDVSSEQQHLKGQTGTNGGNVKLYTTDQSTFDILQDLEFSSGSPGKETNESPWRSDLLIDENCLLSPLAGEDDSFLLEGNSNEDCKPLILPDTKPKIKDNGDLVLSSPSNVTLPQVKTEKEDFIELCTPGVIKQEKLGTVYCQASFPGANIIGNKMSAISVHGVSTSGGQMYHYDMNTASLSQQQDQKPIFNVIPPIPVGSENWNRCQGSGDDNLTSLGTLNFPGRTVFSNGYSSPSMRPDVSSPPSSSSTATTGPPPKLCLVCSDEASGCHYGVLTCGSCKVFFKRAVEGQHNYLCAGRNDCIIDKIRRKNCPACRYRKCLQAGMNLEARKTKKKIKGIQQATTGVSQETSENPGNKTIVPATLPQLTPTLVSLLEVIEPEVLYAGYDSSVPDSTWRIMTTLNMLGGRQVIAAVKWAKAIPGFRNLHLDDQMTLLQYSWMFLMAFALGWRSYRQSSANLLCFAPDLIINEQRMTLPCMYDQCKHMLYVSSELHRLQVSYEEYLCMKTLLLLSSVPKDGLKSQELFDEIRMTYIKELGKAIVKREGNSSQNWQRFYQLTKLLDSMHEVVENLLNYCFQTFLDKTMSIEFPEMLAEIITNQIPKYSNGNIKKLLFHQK

Row | Structure (SMILES) | Potency [1] | Potency [2] | Potency [3] | Potency [4] | Potency [5] | Potency [6] | outcome [7] | Potency [8] | Potency [9] | Potency [10] | Potency [11] | Potency [12] | Potency [13] | Potency [14] | Potency [15] | Potency [16] | Potency [17] | Potency [18] | Potency [19] | outcome [20]
1 | O=C(O)c1c(Cl)c(Cl)c(Cl)c(Cl)c1-c1c2cc(I)c(=O)c(I)c-2oc2c(I)c(O)c(I)cc12 | inactive | inactive | inactive | 11.2 µM [fluorescent] (active) | 11.2 µM [fluorescent] (active) | inactive | inactive | inactive | inactive | inactive | inactive | inactive | 13.3 µM (active) | 24.8 µM (active) | inactive | – | – | – | – | –
2 | COc1cc2c(cc1OC)[C@@H](c1ccccc1)CN(C)CC2 | inactive | inactive | inactive | inactive | inactive | inactive | inactive | inactive | inactive | inactive | inactive | inactive | inactive | inactive | inactive | inactive | inactive | 23.7 µM (active) | inactive | –
3 | CN[C@@H]1CCc2[nH]c3ccc(C(N)=O)cc3c2C1 | inactive | inactive | inactive | inactive | – | inactive | inactive | inactive | inactive | inactive | – | – | – | inactive | – | inactive | inactive | inactive | inactive | inactive
4 | Cn1cc(NC(=O)c2cc(NC(=O)c3cc(NC=O)cn3C)cn2C)cc1C(=O)NCCC(=N)N | inactive | inactive | inactive | inactive | inactive | inactive | inactive | inactive | inactive | inactive | – | – | – | inactive | – | – | – | inactive | inactive | –
5 | CCN(CC)Cc1cc(Nc2ccnc3cc(Cl)ccc23)ccc1O | inactive | inactive | inactive | inactive | inactive | inactive | inactive | inactive | 7.17 µM (active) | – | – | – | inactive | – | inactive | inactive | inactive | 7.17 µM (active) | 8.04 µM (active) | –
6 | C[C@H](O)[C@H](O)[C@H]1CNc2nc(N)[nH]c(=O)c2N1 | inactive | 12.6 µM (active) | inactive | inactive | inactive | inactive | – | inactive | inactive | inactive | – | – | – | inactive | – | inactive | inactive | – | inactive | –
7 | O=S(=O)(O)Oc1ccc(C(c2ccc(OS(=O)(=O)O)cc2)c2ccccn2)cc1 | inactive | inactive | inactive | inactive | inactive | inactive | inactive | inactive | inactive | inactive | – | – | – | inactive | – | inactive | inactive | inactive | inactive | –
8 | COC(=O)C1=C(C#N)NC(C)=C(C(=O)OC(C)C)C1c1cccc([N+](=O)[O-])c1 (stereo unspecified) | inactive | inactive | inactive | inactive | inactive | inactive | inactive | inactive | 23.7 µM (active) | inactive | – | – | – | inactive | – | – | – | 13.3 µM (active) | 18.8 µM (active) | –
9 | CCCc1ccc(C(=O)O)cc1 | inactive | inactive | inactive | inactive | inactive | inactive | inactive | inactive | inactive | inactive | – | – | – | inactive | – | inactive | inactive | inactive | inactive | –
10 | CC(C)(CO)[C@@H](O)C(=O)NCCCC(=O)O | inactive | inactive | inactive | inactive | inactive | inactive | inactive | inactive | – | inactive | inactive | inactive | inactive | inactive | inactive | inactive | inactive | – | inactive | –
11 | C#C[C@]1(OC(C)=O)CC[C@H]2[C@@H]3CCC4=CC(=O)CC[C@@H]4[C@H]3CC[C@@]21C | inactive | inactive | inactive | inactive | inactive | inactive | inactive | 6.01 µM (active) | 10.6 µM (active) | – | – | – | – | inactive | – | – | 2.13 µM (active) | 4.22 µM (active) | 8.41 µM (active) | –
12 | CC(=O)O[C@H]1C[C@@]2(C)[C@@H](C[C@@H](O)[C@H]3[C@@]4(C)CC[C@@H](O)[C@@H](C)[C@@H]4CC[C@@]32C)/C1=C(\CCC=C(C)C)C(=O)O | inactive | inactive | inactive | inactive | inactive | inactive | inactive | inactive | inactive | inactive | inactive | inactive | inactive | – | inactive | inactive | inactive | inactive | inactive | –
